The target of the assay is Fibroblast growth factor 2 (Homo sapiens) (UniProt P09038). The assay is described as follows: FGF2 binders on small-molecule microarrays, primary screen, biochemical, small-molecule microarray, 635/667 nm fluorescence (AID 1133). The following applies: small-molecule microarray binding, FGF2, fluorescence 635/667; higher = more signal.
Sequence of Fibroblast growth factor 2 (Homo sapiens) (P09038 whole entry, looked up): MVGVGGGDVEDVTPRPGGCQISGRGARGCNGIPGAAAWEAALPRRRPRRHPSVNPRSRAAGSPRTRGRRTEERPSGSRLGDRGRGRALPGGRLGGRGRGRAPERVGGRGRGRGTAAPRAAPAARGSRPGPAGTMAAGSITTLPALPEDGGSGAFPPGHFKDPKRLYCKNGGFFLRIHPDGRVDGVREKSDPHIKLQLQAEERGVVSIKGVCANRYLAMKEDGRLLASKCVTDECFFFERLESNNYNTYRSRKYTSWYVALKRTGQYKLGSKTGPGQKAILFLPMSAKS
`CCCCC(O)C1C=CC2C(=O)N(Cc3ccccc3)C(=O)C2N1n1cnnc1` (stereo unspecified) displayed a composite z-score of -0.0025. The compound `COCCCNC(=O)[C@@]1(C)c2ccccc2C(=O)N(c2ccc(C)cn2)[C@H]1c1ccc(CO)cc1` had a composite z-score of 0.204. For the compound `CCCC=C(CCC)[C@@H](NS(=O)(=O)c1cccc2cccnc12)c1ccc(C(=O)OC)cc1`, the composite z-score came to 0.33. Under `COc1ccccc1CN1C(=O)c2ccccc2[C@](Cc2ccccc2I)(C(=O)NCCN2CCOCC2)[C@@H]1c1ccc(CO)cc1` stands 1.39; under `C=C(COC)/C(=C/C[C@@H](OC(=O)c1ccncc1)c1cccc(OCCO)c1)c1cc(C(=O)OC)ccc1OC`, 2. `C=CCNC(=O)[C@@H]1[C@H]2C(=O)O[C@H](c3ccccc3)[C@H](c3ccccc3)N2[C@H](c2ccc(O)cc2)[C@@]12C(=O)Nc1ccc(C#CCCO)cc12` displayed a composite z-score of -0.53. Turning to `COCCCNC(=O)[C@]1(Cc2ccccc2)N=C(c2ccc(OCCCO)cc2)O[C@@H]1c1ccccc1N=[N+]=[N-]`, the composite z-score came to 0.401.

With `COC(=O)C(CC#Cc1ccc2c(c1)[C@]1(C(=O)N2)[C@H](c2ccccc2OCCO)N2[C@H](c3ccccc3)[C@H](c3ccccc3)OC(=O)[C@H]2[C@@H]1C(=O)Nc1nc2ccccc2s1)C(=O)OC`, the composite z-score is 0.622. The compound `CCOC(=O)C[C@H]1[C@H](OC(=O)c2cc3ccccc3oc2=O)[C@@H](NC(=O)c2ccc3ccccc3n2)c2cc(OCCCO)ccc2N1C(=O)c1ccc2ccccc2n1` came in with a composite z-score of 0.818.

The compound `NCCCCCCNC(=O)[C@H]1C[C@H]2C(=O)N3CCC[C@H]3C(=O)N2[C@H]1c1ccc(O)cc1` had a composite z-score of 1.66. With `C=CCOC(=O)[C@@H]1[C@H]2C(=O)O[C@H](c3ccccc3)[C@H](c3ccccc3)N2[C@H](c2ccc(OCCOC(=O)[C@@H]3C[C@@H]4C(=O)N[C@@H](CCCCNC(C)=O)C(=O)N4[C@@H]3c3ccc(O)cc3)cc2)[C@@]12C(=O)Nc1ccc(I)cc12`, the composite z-score came out at 1.62.
